tim23-1 inh: inhibits growth of tim23-1 mutant yeast; inhibition, % at 20 µM; AID 463212; S. cerevisiae tim23-1 growth, BacTiter-Glo luminescence, 24 h; 330,000 compounds, 1.3% hits;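 active = growth inhibition of the mutant yeast at or above 50%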;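 also: temperature-sensitive mutant grown at 25 °C; plate controls were DMSO-treated mutant yeast for no effect and medium wells lacking yeast for full effect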
tim10-1 inh: inhibits growth of tim10-1 mutant yeast; S. cerevisiae tim10-1 ts strain growth, BacTiter-Glo, 24 h; inhibition, % at 20 µM; 330,000 compounds, 2.2% hits; AID 463190;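 active = inhibition of at least 40%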;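 also: mutant grown at 25 °C; 0% = DMSO wells with yeast and 100% = wells holding no yeast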
PfHsp90 set2: reduces growth (ATP signal) of yeast expressing P. falciparum Hsp90. S. cerevisiae expressing PfHsp90, BacTiter-Glo ATP, 48 h; yeast lacking PDR1 and PDR3 efflux regulators. inhibition, % at 9.4 µM. 310,000 compounds, 0.32% hits. AID 504621;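 active = every replicate shows inhibition above about 80%, whatever the replicate mean, limit read from the data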;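 also: 0% = DMSO neutral controls and 100% = 20 µM radicicol positive controls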
TIM10 inh: growth inhibitors of TIM10 yeast strain; S. cerevisiae TIM10 strain growth, BacTiter-Glo luminescence, 24 h; inhibition, % at 10 µM; 330,000 compounds, 1.4% hits; AID 463195;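 active = inhibition of 40% or more at the single tested concentration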;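 also: wild-type TIM10 isogenic control strain grown at permissive 25 °C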
Mot1-301 SUMO: SUMOylation pathway inhibition by Mot1-301 growth rescue; S. cerevisiae Mot1-301 growth rescue, ATP luminescence, 38.5C; percent above DMSO median, 100 means doubled; growth rescue, % at 18.8 µM; 320,000 compounds, 1% hits; AID 2716;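 active = every valid replicate shows activation above 250% relative to neutral control wells; inactive = the rest, any valid replicate at or below 250%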;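 also: OY570 slx delta 5 strain wells were the positive control but not used for scaling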
TIM10 conf: TIM10 yeast growth inhibition, confirmed. shares compounds with TIM10 inh. S. cerevisiae tim10 strain growth, BacTiter-Glo luminescence, 24 h. inhibition, % at 10 µM. 4,600 compounds, 63% hits;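 active = inhibition of yeast growth at or above a set limit in either of two replicates at 10 µM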;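 also: this counterscreen used the strain with wild-type TIM10; 0% = yeast with DMSO and 100% = medium wells lacking yeast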
* hit, by the source's call; x = no result given. This is a sample that favours compounds with a hit; in the whole collection about 4.4% have one here.

SMILES	tim23-1 inh	tim10-1 inh	PfHsp90 set2	TIM10 inh	Mot1-301 SUMO	TIM10 conf
C=CCNc1nc(Nc2ccc([N+](=O)[O-])cc2)nc(N2CCCC2)n1	25.9	34.7	-47.5	23.1	16.6	x
COc1ccccc1CN1CCc2c([nH]c3ccccc23)C1	-4.1	3.9	8.2	-6.3	-33.1	x
Cc1ccc(C(=O)Oc2ccc(C(=O)COC(=O)C3CC(=O)N(Cc4ccco4)C3)cc2)cc1 (stereo unspecified)	21.0	39.5	x	40.6*	-9.2	13.3
C/C(N)=C(/C#N)C(=O)CSc1cc(Cl)ccc1Cl	5.7	12.5	-33.5	9.3	x	x
COc1cccc(-c2cc(C(=O)N3CCN(C(c4ccccc4)c4ccccc4)CC3)no2)c1	29.6	39.8	-20.0	56.6*	17.9	44.0*
O=C(NCC1(c2ccccc2)CCCC1)c1ccc(Br)cc1	36.1	35.4	-8.7	40.9*	-4.9	12.7
O=C(NCc1ccccc1F)c1cccs1	-0.3	8.4	1.2	-29.1	-19.2	x
CC(C)(C)c1ccc(/C=N/NC(=S)NC2CCCCC2)cc1	36.6	34.6	-20.8	95.9*	-1.5	47.7*
CCOc1cnn(-c2cc(Oc3ccc(C)cc3)ncn2)c(=O)c1Cl	16.6	15.5	25.7	14.1	0.3	x
CN(CC(=O)Nc1ccccc1Cl)C(=O)COC(=O)c1ccc([N+](=O)[O-])s1	36.4	27.2	-9.1	47.0*	1.6	52.4*
CCC(=O)N1CCc2cc(S(=O)(=O)NCCC(=O)NC3CCCCCC3)ccc21	-6.1	9.6	5.4	-4.3	-3.7	x
Nc1ccc(-c2nc3ncccc3o2)c(Cl)c1	42.1	-3.1	1.6	41.6*	68.1	23.2
O=C(N/C(=C\c1ccc([N+](=O)[O-])cc1)C(=O)N1CCCCC1)c1ccccc1	21.7	27.7	-14.0	0.8	-13.9	x
O=C(NCc1nnnn1-c1ccc(F)c(F)c1)c1ccc(S(=O)(=O)N2CCOCC2)cc1	-25.1	-17.8	x	-3.5	47.6	x
Cc1ccc(-c2csc3nc[nH]c(=O)c23)cc1	5.0	30.0	3.9	15.4	9.5	x
CC(CNC(=O)CN(C)CC(=O)Nc1ccccc1Br)c1ccccc1 (stereo unspecified)	27.4	9.1	-20.0	7.0	x	x
O=C(Nc1cccc2ccccc12)N1CCc2ccccc2C1	14.8	23.7	3.9	40.3*	5.9	-20.2
Cc1ccc(C(=O)CSC2=C(C#N)C(c3ccco3)C3=C(CCCC3=O)N2)cc1 (stereo unspecified)	41.2	38.4	-32.6	22.4	12.6	x
COc1cc(NC(=O)c2cccs2)cc(OC)c1	28.9	25.8	-10.6	69.8*	17.3	55.8*
CCCCCOC(=O)c1[nH]c2c(c1C)C(=O)C(C(=O)OC)C(C)C2 (stereo unspecified)	47.8	38.9	12.1	43.1*	-9.8	36.8*
COc1ccc(C2CC(=O)C(C=NCC(C)C)=C(O)C2)cc1 (stereo unspecified)	7.9	-9.1	-25.9	96.6*	-9.5	1.4
COc1ccc(S(=O)(=O)N2CCN(CCOc3ccccc3Cl)CC2)cc1OC	23.8	14.7	6.8	96.8*	-13.7	9.2
Cc1ccc(C(c2nnnn2C2CCCC2)N2CCN(c3nc4ccccc4s3)CC2)cc1 (stereo unspecified)	11.6	37.7	-12.0	56.5*	26.5	-1.2
COc1ccc2c3c([nH]c2c1)C1CC2C(CC(O)C(OC)C2C(=O)O)CN1CC3 (stereo unspecified)	-14.1	-1.8	4.0	0.9	11.0	x
CCN(CC)c1ccc(/C=N/NC(=S)NCc2ccccc2)c(O)c1	27.9	23.2	0.9	40.9*	-0.5	-31.8
SMILES	tim23-1 inh	tim10-1 inh	PfHsp90 set2	TIM10 inh	Mot1-301 SUMO	TIM10 conf
Fc1ccc(-c2nc3c(-c4ccc(Cl)cc4)cnn3cc2CCN2CCOCC2)cc1	-23.6	28.6	-37.7	0.7	145.3	x
NC(CO)C12CC3CC(CC(C3)C1)C2 (stereo unspecified)	9.9	-3.5	2.8	2.1	1.4	x
CCOC(=O)CSc1nc(-c2ccccn2)ncc1OC	-20.8	-8.9	10.2	-25.6	15.3	x
Cc1c2cc[n+](CCN3CCCCC3)cc2c(C)c2c1[nH]c1ccc(O)cc12	x	x	-13.4	x	x	x
Cc1ccc(C)c(S(=O)(=O)N2CCN(C(=O)c3cncc(Br)c3)CC2)c1	23.2	20.6	-11.1	-7.3	-19.1	x
O=C(O)CCC(=O)Nc1ccc(SSc2ccc(NC(=O)CCC(=O)O)cc2)cc1	5.0	-0.2	-11.8	2.8	5.0	x
CC1Oc2ccccc2N(CC(=O)NC2CCCC2)C1=O (stereo unspecified)	3.3	3.1	-21.7	-5.0	17.2	x
O=C(N/N=C/c1coc2ccccc2c1=O)c1ccccc1	21.6	1.1	8.9	19.3	1.8	x
Cc1[nH]nc2ncc(C(=O)c3cc(Cl)cc(Cl)c3O)cc12	43.0	34.2	-29.9	63.1*	-30.1	30.6*
CCc1cc2c(=O)c(-c3nc4ccccc4[nH]3)coc2cc1OC(=O)N1CCOCC1	19.4	16.8	7.3	57.2*	-21.2	62.4*
COc1ccc(N=Cc2cccc(C)c2O)cc1Cl	13.7	-0.4	32.8	-1.1	6.4	x
O=C(CCn1c(=O)oc2ccc(Cl)cc21)NCCCN1CCOCC1	-8.7	-12.2	0.1	3.9	-0.6	x
O=C(NCc1ccc(Cl)cc1)c1ccc(Br)o1	13.2	-24.2	2.4	67.8*	-16.9	-39.5
Cc1cccc(C(=O)NNC(=O)C23CC4CC(CC(C4)C2)C3)c1O	27.8	3.7	0.4	48.7*	5.8	46.1*
COc1ccc(NC(=O)N(C)C[C@H]2Oc3ccc(NC(=O)Cc4ccccc4)cc3CC(=O)N([C@H](C)CO)C[C@H]2C)cc1	17.3	-3.5	10.5	-0.6	-24.4	x
Cc1ccc(/C=C/C(=O)Nc2sc(C)c(C)c2C(=O)OC(C)C)o1	10.9	13.6	-96.9	1.7	-0.2	x
CC(=O)Nc1cccc(Oc2nc(-c3ccccn3)nc3ccccc23)c1	27.6	36.4	-12.3	44.8*	531.9*	33.0*
Cc1cccc(OCC(=O)NS(=O)(=O)c2ccc(Br)cc2)c1	-11.3	-17.7	8.2	3.8	379.1	x
CC1CN(CC(O)COC(c2ccc(Cl)cc2)c2ccc(Cl)cc2)CC(C)O1 (stereo unspecified)	35.5	32.1	7.3	45.5*	-11.4	39.6*
O=C(Nc1cccc(C2OCCCO2)c1)c1cccs1	27.5	37.9	13.9	43.9*	0.8	-5.3
Cc1n[nH]c(C)c1CCOc1ccc(C(C)C)cc1	43.1	36.1	-14.6	48.5*	23.5	29.5*
Cc1ccc(-c2nnc(N(C)C(=O)c3cccnc3)s2)cc1	45.8	13.9	24.1	42.4*	1.9	7.7
Cc1ccc(-c2ccc(SCC(=O)c3ccccc3)nn2)cc1	22.5	3.8	-18.4	25.2	17.5	x

High-throughput results (PubChem)
